Laboratory results: PubChem BioAssay (EPA / NIEHS)
The source made the active and inactive calls. How the source made its calls: active means hit-call score of the fitted dose curve at least 0.9, where 1 is the maximum; inactive means score below 0.9.

Test: ATG_GATA_CIS: Attagene CIS-FACTORIAL HepG2 Assay for human GATA Binding Protein (AID 2282944)
Details: HepG2 GATA cis-element reporter, Attagene multiplex mRNA; actives raise or lower the signal
Protocol: ATG_CIS is a cell-based, multiplexed-readout assay that uses HepG2, a human liver cell line, with measurements taken at 24 hours after chemical dosing in a 24-well plate.ATG_GATA_CIS is one of 52 assay component(s) measured or calculated from the ATG_CIS assay. It is designed to make measurements of mRNA induction, a form of inducible reporter, as detected with fluorescence intensity signals by Reverse transcription polymerase chain reaction (RT-PCR) and Capillary electrophoresis technology.Data from the assay component ATG_GATA_CIS was analyzed into 1 assay endpoint. This assay endpoint, ATG_GATA_CIS, was analyzed with bidirectional fitting relative to DMSO as the negative control and baseline of activity. Using a type of inducible reporter, measures of mRNA for gain or loss-of-signal activity can be used to understand the reporter gene at the transcription factor-level as they relate to the gene GATA1. Furthermore, this assay endpoint can be referred to as a primary readout, because this assay has produced multiple assay endpoints where this one serves a reporter gene function. To generalize the intended target to other relatable targets, this assay endpoint is annotated to the dna binding intended target family, where the subfamily is GATA proteins.
Human liver HepG2 cells are transiently transfected with multiple reporter transcription units (MRTUs) in 6-well plates using FuGene 6 reagent (Roche; 3 ml FuGene/1 mg DNA). The MRTU constructs are regulated by a cis-regulating element (promoter). […] A major difference between the CIS and TRANS system is that in CIS activities of endogenous TFs are measured, whereas the TRANS assay evaluates changes in activities of exogenous, chimeric NR-Gal4 proteins. […] At the end of 24 hour incubation, total RNA was isolated using TriZol reagent (Invitrogen). The isolated RNA is then reverse-transcribed using oligo(dT) primer and Mo-MLV reverse transcriptase (Invitrogen) with DNAse I (Ambion) treatment for 30 min. The one-tenth of the produced cDNA was amplified by PCR using Taq DNA polymerase (Invitrogen) and two reporter sequence-specific primers. The PCR products were fluorescently labeled by primer extension with 6-arboxyfluorescein (6-FAM) 5'-labeled reporter sequence-specific primer (2 min at 95 C, 20 s at 68 C and 10 min at 72 C) and these products were digested with 5U of HpaI (New England Biolabs) for 2h at 37 C. The fragments were purified using Qiaquick PCR columns (Qiagen), analyzed on an ABI 3130xL genetic analyzer (Applied Biosystems) with peak positions identified by using a set of X-rhodamine (ROX)-labeled MapMarker1000 molecular weight standards (BioVentures). The raw capillary electrophoresis data was processed using Attagraph software (Attagene).
In the case of `O=c1cc(-c2ccc(O)cc2)oc2cc(O)cc(O)c12`, the outcome is reported as “inactive”.
For `CCCOC(=O)CC`, the outcome was “inactive”.
With `O=S(=O)(O)c1cc(S(=O)(=O)O)c2c(N=Nc3ccccc3)c(O)ccc2c1` the outcome was “inactive”.
In the case of `CCCCOCC(C)OCC(C)O` (stereo not given), the outcome is reported as “inactive”.
In the case of `CC1(C)[C@H](C=C(Cl)Cl)[C@H]1C(=O)OCc1cccc(Oc2ccccc2)c1`, the outcome is reported as “inactive”.
With `CC(C)(C)C1CCC(O)CC1` (stereo not given) the outcome was “inactive”.
With `CC/C=C\CCCCO` the outcome was “inactive”.
For `O=S(=O)(O)CCCN1CCOCC1`, the outcome was “inactive”.
With `CC(C)CCCC(C)(C)O` the outcome was “inactive”.
In the case of `O=C1CCC(=O)N1`, the outcome is reported as “inactive”.
With `CC(C)N(c1ccccc1)C(C)C` the outcome was “inactive”.
For `CC(=O)Oc1c(C)c(C)c2c(c1C)CC[C@@](C)(CCC[C@H](C)CCC[C@H](C)CCCC(C)C)O2`, the outcome was “inactive”.
For `CC(=O)OC/C=C(C)/C=C/C=C(C)/C=C/C1=C(C)CCCC1(C)C`, the outcome was “inactive”.
For `CCCCOCCOCCOCCO`, the outcome was “inactive”.
For `C=C(C)C(=O)OCCC[Si](OC)(OC)OC`, the outcome was “inactive”.
With `CCC(=O)OC(C)(C)C1CC=C(C)CC1` (stereo not given) the outcome was “inactive”.
With `CCCCCCCCCC(=O)OCC` the outcome was “inactive”.
With `O=C1CCCCCCCCCCCC(=O)OCCO1` the outcome was “inactive”.
In the case of `COc1ccc2[nH]cc(CCNC(C)=O)c2c1`, the outcome is reported as “inactive”.
For `CC(O)CNCC(C)O` (stereo not given), the outcome was “inactive”.
For `CCCCCCCC(=O)N(C)C`, the outcome was “inactive”.
With `CCCC1CCOC(C)S1` (stereo not given) the outcome was “inactive”.
With `CC(C)=CC(=O)O` the outcome was “inactive”.
For `CC(O)CN` (stereo not given), the outcome was “inactive”.
In the case of `N=C1N=C(N)c2ccccc21`, the outcome is reported as “inactive”.
In the case of `CC(=O)OC(C)(C)C`, the outcome is reported as “inactive”.
For `C=CC(=O)OCC(CO)(COC(=O)C=C)COC(=O)C=C`, the outcome was “inactive”.
For `Cc1cccc(O)c1`, the outcome was “inactive”.
In the case of `CCCCCCCCCCCCN1CCOCC1`, the outcome is reported as “inactive”.
For `[Cu+]`, the outcome was “inactive”.
For `CC(C)CCOC(=O)CC(C)C`, the outcome was “inactive”.
For `CC(=O)N(C)C`, the outcome was “inactive”.
For `NC(=O)c1cnccn1`, the outcome was “inactive”.
For `CCCCCCCCOC(C)=O`, the outcome was “inactive”.
In the case of `CCCCCC1C(=O)CCC1CC(=O)OC` (stereo not given), the outcome is reported as “inactive”.
For `CC/C(=C(\c1ccccc1)c1ccc(OCCN(C)C)cc1)c1ccccc1`, the outcome was “inactive”.
In the case of `O=S1(=O)CC(Cl)(Cl)C(Cl)(Cl)C1`, the outcome is reported as “inactive”.
With `CCCCCCCCOS(=O)(=O)O` the outcome was “inactive”.
With `CC(=O)c1ccc(O)cc1` the outcome was “inactive”.
In the case of `CC(=O)CC(=O)N(C)C`, the outcome is reported as “inactive”.
